# An excerpt weighted towards active compounds, which were near 3.6% of everything screened.
# GCN5L2 inh = qHTS Assay for Inhibitors of GCN5L2; Potency, µM (doses to about 58.9 µM), without a hit: top-dose activity change, negative = inhibition, most hits filed as inhibitors; Histone acetyltransferase KAT2A (Homo sapiens), Q92830; 390,000 compounds, 0.21% hits; GCN5L2 HAT assay, ThioGlo1 CoA-SH fluorescence; AID 504327, 2011; note: potency is the fitted concentration of half-maximal effect; % is set by controls: 0 for no effect and ±100 for the full control effect
# Target sequence (Q92830 whole entry, looked up): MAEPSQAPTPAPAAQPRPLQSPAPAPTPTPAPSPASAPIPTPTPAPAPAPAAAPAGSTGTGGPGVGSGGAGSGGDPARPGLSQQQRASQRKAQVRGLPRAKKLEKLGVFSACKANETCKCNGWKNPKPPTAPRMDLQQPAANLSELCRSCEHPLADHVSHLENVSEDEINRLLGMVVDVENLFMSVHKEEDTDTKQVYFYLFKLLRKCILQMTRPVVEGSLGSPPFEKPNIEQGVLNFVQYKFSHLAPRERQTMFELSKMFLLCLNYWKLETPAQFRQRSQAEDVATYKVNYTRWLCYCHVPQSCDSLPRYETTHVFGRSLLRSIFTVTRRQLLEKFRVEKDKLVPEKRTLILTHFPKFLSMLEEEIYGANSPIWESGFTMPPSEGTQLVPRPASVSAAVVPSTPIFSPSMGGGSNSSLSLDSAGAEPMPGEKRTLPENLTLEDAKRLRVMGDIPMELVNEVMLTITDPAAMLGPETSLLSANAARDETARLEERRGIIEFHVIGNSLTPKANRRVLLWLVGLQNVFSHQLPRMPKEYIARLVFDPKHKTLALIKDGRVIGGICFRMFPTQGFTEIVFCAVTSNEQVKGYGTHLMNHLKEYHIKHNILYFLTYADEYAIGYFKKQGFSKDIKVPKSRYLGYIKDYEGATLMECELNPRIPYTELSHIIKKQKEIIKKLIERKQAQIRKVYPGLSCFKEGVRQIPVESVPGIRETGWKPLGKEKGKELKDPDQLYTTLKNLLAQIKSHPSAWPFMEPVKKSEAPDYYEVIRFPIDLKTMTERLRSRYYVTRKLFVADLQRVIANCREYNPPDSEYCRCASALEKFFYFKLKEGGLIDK
#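 Free CoA generated was detected with ThioGlo1 (50uM) fluorescence at Ex340nm/Em540nm, read immediately and after 20 min at room temperature. Enzyme, 20 nM in HEPES pH 7.5 buffer, saw compounds 15 min before adding 75uM H3(1-25) peptide and 70uM acetyl-CoA.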
# PLK1 PBD inh = qHTS for Inhibitors of PLK1-PDB (polo-like kinase 1 - polo-box domain): Primary Screen; Serine/threonine-protein kinase PLK1 (Homo sapiens), P53350; Plk1 PBD binding of FITC phosphopeptide, fluorescence polarization; Potency, µM, without a hit: max response, negative = inhibition, hits mostly inhibitors; 360,000 compounds, 2.8% hits; note: potency is the fitted concentration of half-maximal effect; series mostly up to about 57 µM; % is set by controls: 0 for no effect and ±100 for the full control effect; nearly all actives have a fitted effect of over 65% in size
# Rango dissoc inh = qHTS Assay for Inhibitors of RanGTP induced Rango (Ran-regulated importin-beta cargo) - Importin beta complex dissociation. Snurportin-1 (Homo sapiens) + GTP-binding nuclear protein Ran (Homo sapiens) + Importin …. Biochemical FRET Rango-importin beta, RanGTP-induced dissociation. Potency, µM (doses to about 46.1 µM), inactives show at the top dose activity change, negative = inhibition. 340,000 compounds, 0.071% hits. AID 540253, 2011; calls by dose curve; note: potency is the fitted concentration of half-maximal effect; % of control where 0% means no effect; nearly all actives have a fitted effect of over 45% in size
#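 Quantitative HTS using a FRET biosensor: 0.1 uM Rango, 0.25 uM importin beta, 0.6 uM Ran, 2 mM GTP, 0.2 uM RCC1 final, PBS with DTT, Tween-20 and BSA. Post-read taken 45 min after Ran addition.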
# VDR inhibitor = Inhibitors of the vitamin D receptor (VDR): qHTS; 400,000 compounds, 0.93% hits; Vitamin D3 receptor (Homo sapiens), P11473; Potency, µM, inactives show max response, negative = inhibition, hits mostly inhibitors; VDR-SRC2-3 peptide fluorescence polarization, 2 h; note: potency is the fitted concentration of half-maximal effect; % is set by controls: 0 for no effect and ±100 for the full control effect
#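 Fluorescence polarization assay of small-molecule disruption of VDR binding to coregulator peptide SRC2-3. Compounds and controls pin-transferred, then read after 2 h incubation at ambient room temperature.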
# Rango complex inh = qHTS Assay for Inhibitors of Rango (Ran-regulated importin-beta cargo) - Importin beta complex formation. Importin subunit beta-1 (Homo sapiens), Q14974. Rango CFP/YFP FRET sensor + importin beta, 45 min. Potency, µM (top dose mostly 92.2 µM), without a hit: top-dose inhibition of complex formation. 340,000 compounds, 0.031% hits; calls by dose curve;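 note: potency is the fitted concentration of half-maximal effect; 0% = DMSO wells and 100% = buffer wells lacking importin beta; nearly all actives have a fitted effect of over 15% in size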
#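 FRET biosensor Rango (snurportin 1 IBB between N-terminal EYFP and C-terminal Cerulean), 50 nM in PBS/1 mM DTT/0.02% Tween-20/0.1% BSA, preincubated 5 min RT with compound; 0.125 microM importin beta added, 45 min RT, CFP/YFP FRET ratio read.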
# PI5P4K alpha inh = qHTS for Inhibitors of phosphatidylinositol 5-phosphate 4-kinase (PI5P4K). PI5P4Kalpha enzyme, ADP-Glo luminescence, 60 min; stronger effect = lower value. max response, %. 330,000 compounds, 1.2% hits; active = max response of -50% or lower; inconclusive = between -30% and -50%; inactive = -30% or higher; note: value at the top dose of about 77 µM; % is set by controls: 0 for no effect and ±100 for the full control effect
#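 Luminescence from ADP-Glo served as readout of PI5P4Kalpha activity in a qHTS format. Reaction: enzyme, substrate, compound, ATP at 5 microM final, 60 min at RT.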
# An asterisk follows results filed as active; ? = inconclusive; / = no result given. Unless noted, calls come from the whole dose curve; as a rule, active = well fitted curve in the direction sought with a large enough effect; inconclusive = small, poorly fitted or top-dose-only effect, or another doubt; inactive = no such curve, though single readings can be large; an effect the other way counts as inactive or inconclusive.
SMILES,GCN5L2 inh,PLK1 PBD inh,Rango dissoc inh,VDR inhibitor,Rango complex inh,PI5P4K alpha inh
CCc1nn2c(=O)cc(COc3cccc(NC(=O)c4ccco4)c3)nc2s1,-9.0%,26.7µM*,1.3%,?,0.7%,?
COc1cc2nc(CN3C(=O)c4ccccc4C3=O)oc(=O)c2cc1OC,2.5%,-3.5%,8.9%,-3.1%,-0.9%,-5.4
Cc1cc(C(=O)NN)c2cc(Br)ccc2n1,3.8%,2.3%,0.8%,-10.8%,-0.2%,0.8
CCCN(CCC)S(=O)(=O)c1ccc(C(=O)OCCN2C(=O)c3cccc4c(N5CCOCC5)ccc(c34)C2=O)cc1,-23.7%,15µM*,?,-10.0%,?,-4.5
Cc1nn2c(C)c(C(=O)NCc3cccc(Br)c3)cnc2c1-c1ccccc1,27.9%,/,/,-0.7%,/,/
O=C1/C(=C/c2ccccc2O)SC(=S)N1Cc1cccnc1,-2.6%,?,-9.7%,?,3.4%,-51.4*
CCC(=O)Oc1c(Sc2ccc(C)cc2)c(C)nn1-c1ccccc1,-4.1%,/,/,79.4µM*,/,/
O=C(O)C(Oc1ccc2cc(-c3ccc(Cl)cc3)c(=O)oc2c1)c1ccccc1 (stereo not drawn),-2.1%,42.3µM*,-15.5%,-17.3%,?,-0.8
COC(=O)N/N=C/c1ccc(OS(=O)(=O)c2ccc(C)cc2)c(OC)c1,-12.6%,-5.5%,2.0%,-14.7%,3.0%,-5.9
COc1cc(/C=C/c2ccc3c(Br)cc(Br)c(O)c3n2)ccc1O,-4.9%,23.8µM*,-0.8%,?,2.7%,-23.3
O=C(O)Cc1sc(-c2ccccc2)nc1-c1ccccc1,-20.5%,-20.1%,17.5%,21.9%,1.8%,1.8
CCOC(=O)CCC(=O)Nc1cc(S(=O)(=O)N2CCOCC2)ccc1N1CCCCC1,-0.6%,-0.6%,8.3%,14.9%,-2.4%,-0.5
CCOC(=O)c1c(NC(=O)c2c(C(=O)O)cccc2[N+](=O)[O-])sc2c1CCCC2,-4.9%,11.9µM*,-2.9%,?,7.2%,?
COc1cc(C(=O)Oc2c(Sc3ccccc3)c(C)nn2-c2ccccc2)cc(OC)c1OC,-0.3%,/,/,?,/,/
CCOC(=O)N1CCN(C(=O)CSc2nnc(-c3cccc(OC)c3)o2)CC1,-6.6%,3.36µM*,10.3%,?,-0.2%,?
O=C(Nc1ccc(NC(=O)C2CC2)cn1)c1ccccc1,-4.8%,1.0%,7.9%,9.8%,6.2%,-0.7
CCOC(=O)c1c(NC(=O)c2ccccc2C)sc2c1CC(C)(C)OC2,-6.3%,21.2µM*,11.9%,-21.8%,0.4%,-1.8
O=C(COc1ccc(F)cc1)N(Cc1cccc(Br)c1)C1CCS(=O)(=O)C1 (stereo not drawn),-0.2%,23.8µM*,2.0%,?,-3.3%,-22.7
CCOC(=O)C(=O)Nc1nnc(C2CCCCC2)s1,-2.9%,23.8µM*,-8.0%,-13.1%,-5.9%,-25.3
Cc1c(N/C(=N/S(=O)(=O)c2cc([N+](=O)[O-])ccc2Cl)c2ccccc2)c(=O)n(-c2ccccc2)n1C,-3.1%,-14.2%,0.6%,-13.5%,-2.4%,-6.8
COC(=O)C1CCN(C2=C(NS(=O)(=O)c3ccc(Cl)cc3)C(=O)c3ccccc3C2=O)CC1,-5.7%,21.2µM*,8.8%,-20.0%,1.5%,1.0
O=C(Nc1ccc(Cl)cc1)Nc1nnc(-c2ccncc2)s1,-6.7%,-18.0%,-7.6%,-11.0%,-2.5%,-10.1
COc1ccc(C(C#N)=C2C=C(Cl)C(=NO)C=C2Cl)cc1,/,21.2µM*,/,/,/,-29.6
NC(=O)c1cc(Cc2ccccc2)sc1NC(=O)c1ccco1,-8.6%,16.8µM*,-18.9%,?,?,/

# Assay outcomes deposited in PubChem BioAssay by National Center for Advancing Translational Sciences (NCATS).
